Results taken from PubChem BioAssay (EPA / NIEHS).
Where “and” joins values, the source holds several entries; their conditions need not be identical. Equal values may be shown once. Calls of active or inactive are those of the source. Rule for the calls: active = hit-call score of the fitted dose curve at least 0.9, where 1 is the maximum; inactive = score below 0.9.

Legend:
[1] = read-out: Matrix Metallopeptidase 1 (MMP1), MMP1 (gene 4312); assay: BSK_BF4T_MMP1: BioMAP Diversity Plus: BF4T Assay for Matrix Metallopeptidase 1 (MMP1) Biomarker Activity (AID 2284270); details: primary human bronchial epithelial cells with fibroblasts
Method in brief: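 MMP-1 quantified by ELISA in primary human bronchial epithelial/dermal fibroblast co-cultures, 24 hours post-dosing, with DMSO as baseline; parallel sulforhodamine B staining (560 nm) tracks overt cytotoxicity.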

[2] = read-out: Matrix Metallopeptidase 3 (MMP3), MMP3 (gene 4314); assay: BSK_BF4T_MMP3: BioMAP Diversity Plus: BF4T Assay for Matrix Metallopeptidase 3 (MMP3) Biomarker Activity (AID 2284271); details: primary human bronchial epithelial cells with fibroblasts
Procedure: BSK_BF4T is a cell-based, multiplexed-readout assay that uses bronchial epithelial cells and dermal fibroblasts, a human vascular primary cell, with measurements taken at 24 hours after chemical dosing in a microplate: 96-well plate.BSK_BF4T_MMP3 is an assay component measured in the BSK_BF4T assay. It measures MMP-3 antibody related to regulation of gene expression using ELISA technology.Data from the assay component BSK_BF4T_MMP3 was analyzed at the endpoint, BSK_BF4T_MMP3, in the positive analysis fitting direction relative to DMSO as the negative control and baseline of activity. Using a type of binding reporter, gain or loss-of-signal activity can be used to understand protein changes. To generalize the intended target to other relatable targets, this assay endpoint is annotated to the 'protease' intended target family, where the subfamily is 'matrix metalloproteinase'.
(§1) The levels of cell surface (or secreted, indicated by the prefix "s") biomarker endpoints were measured by ELISA. Overt cytotoxicity to cells in confluent adherent cultures (all systems other than the BT system) was assessed by measuring total protein levels using sulforhodamine B (SRB) staining in parallel cultures at the time of biomarker measurements, indicated as SRB endpoints. For proliferation assays for adherent cell types, individual cell types are cultured at sub-confluence and relative cell numbers quantified by SRB staining at time points optimized for each system (48 h: 3C and CASM3C systems; 72 h: BT and HDF3CGF systems; 96 h: SAg system). SRB was performed by staining cells with 0.1% SRB after fixation with 10% TCA and reading wells at 560 nm.Viability and proliferation of PBMC (T cells) was quantified by Alamar Blue reduction for the SAg and BT systems. For PBMC viability (referred to as PBMC Cytotoxicity within the assay endpoint names), cells were plated (75,000/well in a 96-well plate) and then chemical samples added for 1 h before addition of activators, SEB and TSST-1 (20 ng/mL final concentration each). Cells were incubated for 90 h. Then, Alamar Blue (20 uL/well) (Invitrogen, Cat DAL1100) was added for 6 h, and the plates were read with a fluorescence microplate reader at 546/580 nm (excitation/emission). For PBMC proliferation, cells were plated and activated as above but incubated for only 16 h prior to addition of Alamar Blue. Plates were read after 6 h.

[3] = read-out: Tissue plasminogen activator (tPA), PLAT (gene 5327); assay: BSK_BF4T_tPA: BioMAP Diversity Plus: BF4T Assay for Tissue plasminogen activator (tPA) Biomarker Activity (AID 2284272); details: primary human bronchial epithelial cells with fibroblasts
Method in brief: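 tPA level quantified by ELISA at 24 h post-treatment in bronchial epithelial/dermal fibroblast co-cultures, gain of signal scored against DMSO baseline. Parallel cultures stained with 0.1% SRB (560 nm) to flag overt cytotoxicity.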

[4] = read-out: Plasminogen Activator Inhibitor-1 (PAI1), SERPINE1 (gene 5054); assay: BSK_BF4T_PAI1: BioMAP Diversity Plus: BF4T Assay for Plasminogen Activator Inhibitor-1 (PAI1) Biomarker Activity (AID 2284273); details: primary human bronchial epithelial cells with fibroblasts
Method in brief: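 PAI-1 levels quantified by ELISA 24 h post-dosing in bronchial epithelial cell plus dermal fibroblast cultures. Signal gain referenced to DMSO baseline. Sulforhodamine B total-protein staining of parallel wells checked cytotoxicity.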

[5] = BSK_BF4T_SRB: Viability Assessment in the BioMAP Diversity Plus: BF4T Assay (AID 2284274); details: primary human bronchial epithelial cells with fibroblasts;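 for AC50: measured 24 h after compound addition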
Procedure: BSK_BF4T is a cell-based, multiplexed-readout assay that uses bronchial epithelial cells and dermal fibroblasts, a human vascular primary cell, with measurements taken at 24 hours after chemical dosing in a microplate: 96-well plate.BSK_BF4T_SRB is an assay component measured in the BSK_BF4T assay. It measures 0.1% sulforhodamine related to cell death using Sulforhodamine staining technology.Data from the assay component BSK_BF4T_SRB was analyzed at the endpoint, BSK_BF4T_SRB, in the positive analysis fitting direction relative to DMSO as the negative control and baseline of activity. Using a type of viability reporter, gain or loss-of-signal activity can be used to understand protein changes. To generalize the intended target to other relatable targets, this assay endpoint is annotated to the 'cell morphology' intended target family, where the subfamily is 'cell conformation'.
as §1

[6] = read-out: urokinase Plasminogen Activator (uPA), PLAU (gene 5328); assay: BSK_BF4T_uPA: BioMAP Diversity Plus: BF4T Assay for urokinase Plasminogen Activator (uPA) Biomarker Activity (AID 2284275); details: primary human bronchial epithelial cells with fibroblasts
Method in brief: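 uPA levels measured by ELISA at 24 hours in BF4T cultures (bronchial epithelial cells plus dermal fibroblasts) and compared with DMSO; cytotoxicity tracked in parallel cultures by sulforhodamine B staining.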

[7] = read-out: Matrix Metallopeptidase 9 (MMP9), MMP9 (gene 4318); assay: BSK_BF4T_MMP9: BioMAP Diversity Plus: BF4T Assay for Matrix Metallopeptidase 9 (MMP9) Biomarker Activity (AID 2284276); details: primary human bronchial epithelial cells with fibroblasts
Method in brief: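 MMP-9 levels were measured by ELISA after 24 h exposure of bronchial epithelial cell/dermal fibroblast co-cultures, with DMSO as baseline. Parallel cultures were stained with 0.1% SRB after TCA fixation, read at 560 nm, to flag overt cytotoxicity.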

[8] = read-out: Interleukin-8 (IL8), CXCL8 (gene 3576); assay: BSK_IMphg_IL8: BioMAP Diversity Plus: IMphg Assay for Interleukin-8 (IL8) Biomarker Activity (AID 2284277); details: primary human endothelial cells with macrophages
Procedure: BSK_IMphg is a cell-based, multiplexed-readout assay that uses venular endothelial cells and macrophages, a human vascular primary cell, with measurements taken at 24 hours after chemical dosing in a microplate: 96-well plate.BSK_IMphg_IL8 is an assay component measured in the BSK_IMphg assay. It measures IL-8 antibody related to regulation of gene expression using ELISA technology.Data from the assay component BSK_IMphg_IL8 was analyzed at the endpoint, BSK_IMphg_IL8, in the positive analysis fitting direction relative to DMSO as the negative control and baseline of activity. Using a type of binding reporter, gain or loss-of-signal activity can be used to understand protein changes. To generalize the intended target to other relatable targets, this assay endpoint is annotated to the 'cytokine' intended target family, where the subfamily is 'interleukins'.
as §1

[9] = read-out: Intercellular Adhesion Molecule 1 (ICAM1), ICAM1 (gene 3383); assay: BSK_BE3C_ICAM1: BioMAP Diversity Plus: BE3C Assay for Intercellular Adhesion Molecule 1 (ICAM1) Biomarker Activity (AID 2284278); details: primary human bronchial epithelial cells
Procedure: BSK_BE3C is a cell-based, multiplexed-readout assay that uses bronchial epithelial cell, a human lung primary cell, with measurements taken at 24 hours after chemical dosing in a 96-well plate.BSK_BE3C_ICAM1 is an assay component measured in the BSK_BE3C assay. It measures ICAM-1 antibody related to regulation of gene expression using ELISA technology.Data from the assay component BSK_BE3C_ICAM1 was analyzed at the endpoint, BSK_BE3C_ICAM1, in the positive analysis fitting direction relative to DMSO as the negative control and baseline of activity. Using a type of binding reporter, gain or loss-of-signal activity can be used to understand protein changes. To generalize the intended target to other relatable targets, this assay endpoint is annotated to the 'cell adhesion molecules' intended target family, where the subfamily is 'Immunoglobulin CAM'.
as §1

[10] = read-out: Interferon-inducible T-cell alpha chemoattractant (ITAC), CXCL11 (gene 6373); assay: BSK_BE3C_ITAC: BioMAP Diversity Plus: BE3C Assay for Interferon-inducible T-cell alpha chemoattractant (ITAC) Biomarker Activity (AID 2284279); details: primary human bronchial epithelial cells
Method in brief: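 ELISA for I-TAC in primary human bronchial epithelial cultures 24 h post-treatment, fitted relative to DMSO baseline in positive direction. Cytotoxicity checked in parallel cultures by sulforhodamine B protein staining.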

Structure (SMILES) | outcome [1] | outcome [2] | outcome [3] | outcome [4] | outcome [5] | outcome [6] | outcome [7] | outcome [8] | outcome [9] | outcome [10] | AC50 [2] | AC50 [3] | AC50 [4] | AC50 [5] | AC50 [6] | AC50 [7] | AC50 [8] | AC50 [9] | AC50 [10] | AC50 [1]
O=C(O)C(F)(F)C(F)(F)C(F)(F)C(F)(F)C(F)(F)F | inactive | inactive | inactive | inactive | inactive | inactive | inactive | inactive | inactive | inactive | – | – | – | – | – | – | – | – | – | –
NS(=O)(=O)C(F)(F)C(F)(F)C(F)(F)C(F)(F)C(F)(F)C(F)(F)C(F)(F)C(F)(F)F | inactive | – | – | – | – | – | – | – | – | – | 52.2 µM (active) and 49.7 µM (active) | 51.4 µM (active) and 55 µM (active) | 44 µM (active) and 45.9 µM (active) | 45 µM (active) and 47.5 µM (active) | 48.2 µM (active) and 44.3 µM (active) | 23.3 µM (active) and 34 µM (active) | 52.1 µM (active) and 14.9 µM (active) | 55 µM (active) and 53 µM (active) | 43.2 µM (active) and 36.9 µM (active) | –
O=C(O)C(F)(F)C(F)(F)C(F)(F)C(F)(F)C(F)(F)C(F)(F)C(F)(F)C(F)(F)F | – | – | – | – | – | – | – | – | – | – | 47.4 µM (active) and 55.2 µM (active) | 35.6 µM (active) and 27.7 µM (active) | 47.5 µM (active) and 46.2 µM (active) | 43.3 µM (active) and 44 µM (active) | 50.3 µM (active) and 54.7 µM (active) | 44.2 µM (active) and 45.2 µM (active) | 15.8 µM (active) and 5.94 µM (active) | 56.4 µM (active) and 54.7 µM (active) | 49.1 µM (active) and 56 µM (active) | 48.4 µM (active) and 51.1 µM (active)
